Unmarked numbers belong to inactive results. Records with an inconclusive call do not appear. The source made the active and inactive calls. Unless noted, calls come from the whole dose curve; as a rule, active = well fitted curve in the direction sought with a large enough effect in the repeat runs; inconclusive = weak or mixed curves; inactive = no such curve, though single readings can be large; an effect the other way counts as inactive or inconclusive.

Results on 14 molecules are retold here after PubChem BioAssay (Tox21).

A short description of test [1]: qHTS assay to identify small molecule agonists of the hypoxia (HIF-1) signaling pathway - cell viability counter screen (AID 1224844; calls by dose curve; note: nearly all actives have a fitted effect of over 50% in size; note: potency is the fitted concentration of half-maximal effect). In outline: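 Cells (HRE-bla ME-180, 2,000 per well) sat 5 hrs at 37C, got compound for 17 hrs, were read for CCF4-AM FRET, and were finally lysed with CellTiter-Glo for a 30 min room-temperature luminescence read.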
For orientation: In qHTS, concentration-response curves come from the screen itself.

Test [2] is described as follows: qHTS assay to identify small molecule agonists of H2AX (AID 1224845; active = well fitted activation curve with a large enough effect in the signal ratio in the repeat runs, not every such curve was filed as active; the % refers to the signal ratio). In outline: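 Phospho-H2AX Ser139 measured by HTRF (ex 320 nm; em 665 and 620 nm) after 24 hr antibody incubation. Compounds, 15 concentrations, 0.76% DMSO, were applied to CHO-K1 cells for 3hr at 37C before lysis.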
Test [3] is described as follows: qHTS assay to identify small molecule antagonists of the estrogen related receptor (ERR) signaling pathway from Tox21 library (AID 1224848). Note: nearly all actives have a fitted effect of over 50% in size. Note: potency is the fitted concentration of half-maximal effect. In outline:
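Antagonist-mode screen of the Tox21 10K library in an NTP-provided ERR reporter cell line; 18 h compound exposure at 37 C, luminescence measured with ONE-Glo.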

A short description of test [4]: qHTS assay to identify small molecule agonists of the estrogen related receptor (ERR) signaling pathway from Tox21 library (AID 1224849; calls by dose curve; note: nearly all actives have a fitted effect of over 15% in size). The settings on record: ERR reporter cell line, ONE-Glo luciferase, 18 h; at 92.4 µM (top of the series) unless noted. In outline: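 Screening used an NTP-provided ERR luciferase cell line. Compounds in DMSO were added 6 h after seeding and left 18 h at 37 C before a 30 min ONE-Glo step and luminescence reading.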

Test [5] in a line: qHTS RealTime-Glo MT Cell Viability Assay in HepG2 cells - 24 hour (AID 1224867). Note: nearly all actives have a fitted effect of over 50% in size. In outline:
(§1)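 HepG2 suspension premixed with RealTime-Glo reagents is plated at 600 cells per well and left 5 h at 37 C/5% CO2. Compounds in DMSO then go in, and bioluminescence reflecting viable cell number is recorded over 40 h.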

The nature of test [6]: A CellTox Green Cytotoxicity Assay to monitor cytotoxicity in HEK293 cells - 0 hour (AID 1224869). Note: nearly all actives have a fitted effect of over 50% in size. In outline:
(§2)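 Fluorescence intensity, read at 0, 8, 16, 24, 32 and 40 h of compound treatment, reflected dye binding to DNA of dead HEK293 cells; compounds (23 nL, DMSO) were added 5 h after plating cells with reagent.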

Test [7] in a line: qHTS RealTime-Glo MT Cell Viability Assay in HepG2 cells - 40 hour (AID 1224870). Note: nearly all actives have a fitted effect of over 50% in size. Note: potency is the fitted concentration of half-maximal effect. In outline: (§3)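 Real-time viability: cells seeded at 600 per well together with NanoLuc and cell-permeant prosubstrate, compounds added after 5 h incubation. Luminescence tracked at 0, 8, 16, 24, 32 and 40 h of exposure.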
Test [8] is described as follows: A CellTox Green Cytotoxicity Assay to monitor cytotoxicity in HEK293 cells - 40 hour (AID 1224871). Note: nearly all actives have a fitted effect of over 45% in size. Note: potency is the fitted concentration of half-maximal effect. In outline:
as §2

Test [9] in a line: qHTS RealTime-Glo MT Cell Viability Assay in HEK293 cells - 16 hour (AID 1224872). Note: nearly all actives have a fitted effect of over 50% in size. Note: potency is the fitted concentration of half-maximal effect. In outline: (§4)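 Reads taken at 0, 8, 16, 24, 32 and 40 h from the same wells. HEK293 cells (600/well) carried RealTime-Glo reagents from seeding, with compound added after a 5 h settle at 37 C.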
The nature of test [10]: qHTS RealTime-Glo MT Cell Viability Assay in HepG2 cells - 8 hour (AID 1224873). Note: nearly all actives have a fitted effect of over 55% in size. In outline:
as §3

Test [11] in a line: qHTS RealTime-Glo MT Cell Viability Assay in HEK293 cells - 40 hour (AID 1224874). Note: nearly all actives have a fitted effect of over 50% in size. Note: potency is the fitted concentration of half-maximal effect. The conditions noted are these: RealTime-Glo luminescence; max response: stronger effect = lower value. In outline: (§5)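 Viable HEK293 cells reduce a cell-permeant prosubstrate; the product diffuses out and is consumed by NanoLuc in the medium to give light. Compounds went in after a 5 h incubation and plates were read over the treatment course.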

Test [12] can be described thus: A CellTox Green Cytotoxicity Assay to monitor cytotoxicity in HEK293 cells - 24 hour (AID 1224875). Note: nearly all actives have a fitted effect of over 45% in size. Note: potency is the fitted concentration of half-maximal effect. In outline:
as §2

Test [13] in a line: A CellTox Green Cytotoxicity Assay to monitor cytotoxicity in HepG2 cells - 16 hour (AID 1224876). Note: nearly all actives have a fitted effect of over 45% in size. In outline:
(§6)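 Using 1536-well format, dye-containing HepG2 suspension was seeded, allowed 5 h at 37 C/5% CO2, dosed by pintool with compounds, positive and negative controls, and imaged for fluorescence across 40 h.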

A short description of test [14]: qHTS RealTime-Glo MT Cell Viability Assay in HepG2 cells - 32 hour (AID 1224877). Note: nearly all actives have a fitted effect of over 55% in size. Note: potency is the fitted concentration of half-maximal effect. In outline: as §1
Test [15] can be described thus: A CellTox Green Cytotoxicity Assay to monitor cytotoxicity in HepG2 cells - 24 hour (AID 1224878). Note: nearly all actives have a fitted effect of over 45% in size. Note: potency is the fitted concentration of half-maximal effect. In outline: as §6
Test [16] in a line: A CellTox Green Cytotoxicity Assay to monitor cytotoxicity in HepG2 cells - 40 hour (AID 1224879). Note: nearly all actives have a fitted effect of over 40% in size. Note: potency is the fitted concentration of half-maximal effect. In outline:
as §6

The nature of test [17]: qHTS RealTime-Glo MT Cell Viability Assay in HEK293 cells - 0 hour (AID 1224880). Note: nearly all actives have a fitted effect of over 45% in size. Note: potency is the fitted concentration of half-maximal effect. In outline: as §5
Test [18] is described as follows: qHTS RealTime-Glo MT Cell Viability Assay in HEK293 cells - 32 hour (AID 1224868). Note: nearly all actives have a fitted effect of over 50% in size. Note: potency is the fitted concentration of half-maximal effect. In outline:
as §4

A short description of test [19]: qHTS assay to identify small molecule agonists of the hypoxia (HIF-1) signaling pathway (AID 1224846; active = well fitted activation curve with a large enough effect in the signal ratio in the repeat runs, not every such curve was filed as active; the % refers to the signal ratio). In outline: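 A low-serum medium (0.5% dialyzed FBS) holding 2,000 HRE-bla ME-180 cells per well is preincubated for 5 hrs, dosed with compounds by pintool, and kept a further 17 hrs at 37C, 5% CO2 before CCF4-AM FRET detection of beta-lactamase.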
Test [20] can be described thus: qHTS assay to identify small molecule agonists of H2AX - cell viability counter screen (AID 1224847; calls by dose curve; note: top concentration of the series differs between compounds; nearly all actives have a fitted effect of over 30% in size). In outline:
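Wild-type CHO-K1 cells (10% FBS medium) were plated overnight at 37C, exposed to compounds at 15 concentrations for 3 hr at 37C (0.76% DMSO final), and viability was read as CellTiter-Glo luminescence after 30 min at room temperature.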
% is set by controls: 0 for no effect and ±100 for the full control effect.

As for `OC(CCN1CCCCC1)(c1ccccc1)C1CCCCC1` (stereo not given), the Potency result in [1], in test [2], in [3], in test [5], in [6] and in test [7] was “inactive” throughout. For the same molecule, the Potency entry in [8], in test [9], in [10], in test [12], in test [13] and in test [14] was “inactive” throughout. In addition, the Potency entry in [15], in [16] and in [17] was “inactive” throughout. Moreover, in test [4], the activity change, positive = activation was 2.3% [at 42.5 µM]. In addition, the max response in test [11] was -21.9%.
Consider `O=C(O)Cn1c(C(=O)Nc2nc(-c3ccccc3Cl)cs2)cc2ccccc21`, for which the Potency in test [1] is 8.49 µM (active). Further, the Potency entry in test [2], in test [3], in test [5], in test [18], in test [6] and in test [7] was “inactive” each time. The Potency result in [8], in test [9], in test [10], in [12], in test [13] and in [14] was “inactive” each time. The Potency entry in test [15] and in test [16] was “inactive” each time. Also, the max response in [11] is -2.19%.
For `CCCCCCOC(=O)CCC`, the Potency entry in [2], in test [20], in [5], in [18], in test [6] and in [7] was “inactive” each time. The Potency result in [8], in test [9], in test [10], in test [12], in test [13] and in test [14] was “inactive” in each case. Moreover, the Potency entry in test [15], in [16] and in test [17] was “inactive” in each case. In [19], the molecule was classed as inactive. In addition, in test [11], the max response is 6.13%.
Regarding `Cc1ccc(O)c([C@H](CCN(C(C)C)C(C)C)c2ccccc2)c1`, the Potency result in test [2], in test [20], in test [5], in test [6], in test [7] and in test [8] was “inactive” in each case. The Potency entry in test [9], in [10], in test [12], in test [13], in test [14] and in test [17] was “inactive” each time. Besides, in [19], the molecule was called inactive. The figures for the Potency in [15] and in test [16] were 21.3 µM (active) and 23.9 µM (active), respectively.
As for `CN1CCN(C2=Nc3cc(Cl)ccc3Nc3ccccc32)CC1`, the Potency entry in test [1], in test [20], in test [6], in test [8], in test [9] and in test [10] was “inactive” throughout. Also, the Potency result in test [12] and in test [13] was “inactive” in each case. Also, the Potency in test [15] and in test [16] was 23.9 µM (active) each time.
On to `CC[C@H](C)[C@@H](C(=O)O)n1sc2ccccc2c1=O`, for which the Potency result in test [2], in [20], in [18], in test [6], in test [8] and in test [9] was “inactive” throughout. Moreover, the Potency entry in test [10], in test [12], in test [13], in [15], in test [16] and in test [17] was “inactive” in each case. The outcome in test [19] was inactive. The Potency in test [7] was 30.9 µM (active); in test [14], 49 µM (active). Further, in test [11], the max response was -0.529%.
Turning to `CCCCc1cc2ccccc2c(OCCN(C)C)n1`, the Potency entry in test [2], in test [5], in [6], in test [7], in [10] and in test [14] was “inactive” throughout. For the same molecule, the Potency entry in [17] was “inactive”. Besides, in [19], the result was inactive. Further, the Potency in test [8] was 21.3 µM (active).
Take `CC(C)c1ccc2c(C(C)C)cc(C(C)C)c(S(=O)(=O)O)c2c1`: the Potency result in test [2], in test [5], in test [18], in test [6], in test [7] and in test [9] was “inactive” each time. Moreover, the Potency entry in [10], in test [13], in test [14], in test [15] and in test [16] was “inactive” each time. For the same molecule, the outcome in test [19] was inactive. For the same molecule, the max response in [11] was -12.5%.
Take `O=C(O)Cc1cc(I)c(Oc2ccc(O)c(I)c2)c(I)c1`: the Potency was 38.9 µM (active) in test [1] and 27.3 µM (active) in test [3]. The Potency entry in [20], in [5], in test [18], in test [6], in test [7] and in [8] was “inactive” each time. For the same molecule, the Potency entry in test [9], in test [10], in test [12], in [13], in test [14] and in [15] was “inactive” throughout. Moreover, in [16], the Potency result was “inactive”. Further, the activity change, positive = activation in test [4] is -36.3%. For the same molecule, in test [11], the max response is 4.51%.
For the molecule `CCCCOc1ccc(CC(=O)NO)cc1`, in [19], the result was inactive. Further, the Potency entry in test [20], in test [5], in test [6], in test [7], in [8] and in test [10] was “inactive” each time. The Potency result in [12], in test [13], in test [14], in test [15] and in test [17] was “inactive” each time. Also, the Potency in test [9] is 2.68 µM (active).
As for `CC(=O)CC(=O)c1ccccc1`, the outcome in test [19] was inactive. The Potency result in test [20], in [3], in test [5], in test [6], in test [7] and in [8] was “inactive” in each case. Also, the Potency result in test [9], in test [10], in test [12], in test [13], in test [14] and in test [15] was “inactive” in each case. In addition, the Potency entry in [16] and in [17] was “inactive” throughout. In addition, the activity change, positive = activation in test [4] is 14.5%.
`Cc1cc(O)ccc1N`: the call in [19] was inactive. Besides, the activity change, positive = activation in test [4] was -16.6%. Besides, the Potency result in [5], in test [6], in test [7], in [13], in [14] and in [15] was “inactive” each time. In addition, the Potency entry in [16] was “inactive”. Moreover, the Potency was 49.2 µM (active) in test [18]; 34.9 µM (active) in test [8]; 49.2 µM (active) in test [9]; 43.9 µM (active) in [11]; 34.9 µM (active) in test [12]; 12.4 µM (active) in [17].
Turning to `CC(C(=O)O)c1ccc(C(=O)c2ccccc2)s1` (stereo not given), the Potency entry in test [1], in test [20], in test [5], in [18], in test [6] and in test [7] was “inactive” throughout. Moreover, the Potency entry in test [8], in test [9], in test [10], in test [12], in test [13] and in [14] was “inactive” throughout. Besides, the Potency entry in test [15], in test [16] and in test [17] was “inactive” throughout. Moreover, the max response in test [11] was 4.65%.
In the case of `O=S1(=O)N=C(O)c2ccccc21`, the Potency entry in test [2], in [20], in test [5], in [6], in test [7] and in test [8] was “inactive” each time. Moreover, the Potency result in test [9], in test [10], in test [12], in test [13], in test [14] and in test [15] was “inactive” in each case. Moreover, the Potency entry in test [17] was “inactive”. Further, in test [19], the molecule was called inactive. In addition, the max response in [11] is 2.61%.
